# Reference: article PMC11062922 (Nature Chemical Biology, 2023)
# Where two headings read alike, the source gives them in different places.
# Legend:
# TNK1 = conditions: read-out: apparent Kd, n = 1
# TTK = conditions: read-out: apparent Kd, n = 1
# [1] = compound concentrations:100 nM and 1000 nM (sheet 'Lestaurtinib' of Supplementary Table 1),run:Lestaurtinib_02496_R2,Plate:MR013
# [2] = compound concentrations:100 nM and 1000 nM (sheet 'Lestaurtinib' of Supplementary Table 1),run:Lestaurtinib_02566_R1,Plate:MR014
# [3] = compound concentrations:100 nM and 1000 nM (sheet 'Lestaurtinib' of Supplementary Table 1),run:Lestaurtinib_02566_R2,Plate:MR014
# [4] = compound concentrations:100 nM and 1000 nM (sheet 'Lestaurtinib' of Supplementary Table 1),run:Lestaurtinib_02566_R3,Plate:MR014
# [5] = compound concentrations:100 nM and 1000 nM (sheet 'Lestaurtinib' of Supplementary Table 1),run:Lestaurtinib_02572_R2,Plate:MR015
# [6] = compound concentrations:100 nM and 1000 nM (sheet 'Lestaurtinib' of Supplementary Table 1),run:Lestaurtinib_02577_R3,Plate:MR016
# [7] = compound concentrations:100 nM and 1000 nM (sheet 'Lestaurtinib' of Supplementary Table 1),run:Lestaurtinib_02606_R3,Plate:MR019
# [8] = compound concentrations:100 nM and 1000 nM (sheet 'Lestaurtinib' of Supplementary Table 1),run:Lestaurtinib_02624_R1,Plate:MR020
# [9] = compound concentrations:100 nM and 1000 nM (sheet 'Lestaurtinib' of Supplementary Table 1),run:Lestaurtinib_02624_R3,Plate:MR020
# [10] = compound concentrations:100 nM and 1000 nM (sheet 'Lestaurtinib' of Supplementary Table 1),run:Lestaurtinib_02724_R1,Plate:MR021
# [11] = compound concentrations:100 nM and 1000 nM (sheet 'Lestaurtinib' of Supplementary Table 1),run:Lestaurtinib_02748_R2,Plate:MR024
# [12] = compound concentrations:100 nM and 1000 nM (sheet 'Lestaurtinib' of Supplementary Table 1),run:Lestaurtinib_02752_R2,Plate:MR025
# [13] = compound concentrations:100 nM and 1000 nM (sheet 'Lestaurtinib' of Supplementary Table 1),run:Lestaurtinib_02765_R2,Plate:MR026
# [14] = compound concentrations:100 nM and 1000 nM (sheet 'Lestaurtinib' of Supplementary Table 1),run:Lestaurtinib_02765_R3,Plate:MR026
# [15] = compound concentrations:100 nM and 1000 nM (sheet 'Lestaurtinib' of Supplementary Table 1),run:Lestaurtinib_02768_R2,Plate:MR028
# [16] = compound concentrations:100 nM and 1000 nM (sheet 'Lestaurtinib' of Supplementary Table 1),run:Lestaurtinib_02795_R3,Plate:MR022
# [17] = compound concentrations:100 nM and 1000 nM (sheet 'Lestaurtinib' of Supplementary Table 1),run:Lestaurtinib_02802_R1,Plate:MR029
# [18] = compound concentrations:100 nM and 1000 nM (sheet 'Lestaurtinib' of Supplementary Table 1),run:Lestaurtinib_03260_R1,Plate:MR033
# [19] = compound concentrations:100 nM and 1000 nM (sheet 'Lestaurtinib' of Supplementary Table 1),run:Lestaurtinib_03260_R2,Plate:MR033
substance,measurement,setting,value
Lestaurtinib,potency estimated from few doses,"TNK1; compound concentrations:100 nM and 1000 nM (sheet 'Lestaurtinib' of Supplementary Table 1),run:Lestaurtinib_02438_R3,Plate:MR008",71.3 nM
same,potency estimated from few doses,"TNK1; compound concentrations:100 nM and 1000 nM (sheet 'Lestaurtinib' of Supplementary Table 1),run:Lestaurtinib_02443_R3,Plate:MR009",143 nM
same,potency estimated from few doses,"TNK1; compound concentrations:100 nM and 1000 nM (sheet 'Lestaurtinib' of Supplementary Table 1),run:Lestaurtinib_02473_R2,Plate:MR010",98.6 nM
same,potency estimated from few doses,"TNK1; compound concentrations:100 nM and 1000 nM (sheet 'Lestaurtinib' of Supplementary Table 1),run:Lestaurtinib_02482_R3,Plate:MR011",222 nM
same,potency estimated from few doses,"TNK1; compound concentrations:100 nM and 1000 nM (sheet 'Lestaurtinib' of Supplementary Table 1),run:Lestaurtinib_02487_R3,Plate:MR012",81.8 nM
same,potency estimated from few doses,TNK1; [1],95.2 nM
same,potency estimated from few doses,TNK1; [2],250 nM
same,potency estimated from few doses,TNK1; [3],221 nM
same,potency estimated from few doses,TNK1; [4],208 nM
same,potency estimated from few doses,TNK1; [5],53.4 nM
same,potency estimated from few doses,"TNK1; compound concentrations:100 nM and 1000 nM (sheet 'Lestaurtinib' of Supplementary Table 1),run:Lestaurtinib_02577_R1,Plate:MR016",240 nM
same,potency estimated from few doses,TNK1; [6],209 nM
same,potency estimated from few doses,"TNK1; compound concentrations:100 nM and 1000 nM (sheet 'Lestaurtinib' of Supplementary Table 1),run:Lestaurtinib_02584_R3,Plate:MR017",220 nM
same,potency estimated from few doses,"TNK1; compound concentrations:100 nM and 1000 nM (sheet 'Lestaurtinib' of Supplementary Table 1),run:Lestaurtinib_02606_R2,Plate:MR019",45.1 nM
same,potency estimated from few doses,TNK1; [7],274 nM
same,potency estimated from few doses,TNK1; [8],219 nM
same,potency estimated from few doses,TNK1; [9],91.7 nM
same,potency estimated from few doses,TNK1; [10],256 nM
same,potency estimated from few doses,"TNK1; compound concentrations:100 nM and 1000 nM (sheet 'Lestaurtinib' of Supplementary Table 1),run:Lestaurtinib_02724_R3,Plate:MR021",60 nM
same,potency estimated from few doses,TNK1; [11],97 nM
same,potency estimated from few doses,"TNK1; compound concentrations:100 nM and 1000 nM (sheet 'Lestaurtinib' of Supplementary Table 1),run:Lestaurtinib_02752_R1,Plate:MR025",245 nM
same,potency estimated from few doses,TNK1; [12],209 nM
same,potency estimated from few doses,"TNK1; compound concentrations:100 nM and 1000 nM (sheet 'Lestaurtinib' of Supplementary Table 1),run:Lestaurtinib_02752_R3,Plate:MR025",208 nM
same,potency estimated from few doses,"TNK1; compound concentrations:100 nM and 1000 nM (sheet 'Lestaurtinib' of Supplementary Table 1),run:Lestaurtinib_02765_R1,Plate:MR026",352 nM
same,potency estimated from few doses,TNK1; [13],275 nM
same,potency estimated from few doses,TNK1; [14],357 nM
same,potency estimated from few doses,"TNK1; compound concentrations:100 nM and 1000 nM (sheet 'Lestaurtinib' of Supplementary Table 1),run:Lestaurtinib_02766_R2,Plate:MR027",20.7 nM
same,potency estimated from few doses,"TNK1; compound concentrations:100 nM and 1000 nM (sheet 'Lestaurtinib' of Supplementary Table 1),run:Lestaurtinib_02766_R3,Plate:MR027",55.7 nM
same,potency estimated from few doses,TNK1; [15],79.2 nM
same,potency estimated from few doses,"TNK1; compound concentrations:100 nM and 1000 nM (sheet 'Lestaurtinib' of Supplementary Table 1),run:Lestaurtinib_02768_R3,Plate:MR028",115 nM
same,potency estimated from few doses,TNK1; [16],213 nM
same,potency estimated from few doses,TNK1; [17],81.9 nM
same,potency estimated from few doses,"TNK1; compound concentrations:100 nM and 1000 nM (sheet 'Lestaurtinib' of Supplementary Table 1),run:Lestaurtinib_03172_R2,Plate:MR031",211 nM
same,potency estimated from few doses,"TNK1; compound concentrations:100 nM and 1000 nM (sheet 'Lestaurtinib' of Supplementary Table 1),run:Lestaurtinib_03172_R3,Plate:MR031",85.4 nM
same,potency estimated from few doses,"TNK1; compound concentrations:100 nM and 1000 nM (sheet 'Lestaurtinib' of Supplementary Table 1),run:Lestaurtinib_03252_R1,Plate:MR032",243 nM
same,potency estimated from few doses,TNK1; [18],279 nM
same,potency estimated from few doses,TNK1; [19],258 nM
same,potency estimated from few doses,"TTK; compound concentrations:100 nM and 1000 nM (sheet 'Lestaurtinib' of Supplementary Table 1),run:Lestaurtinib_02339_R1,Plate:MR001",1930 nM
same,potency estimated from few doses,"TTK; compound concentrations:100 nM and 1000 nM (sheet 'Lestaurtinib' of Supplementary Table 1),run:Lestaurtinib_02339_R2,Plate:MR001",812 nM
same,potency estimated from few doses,"TTK; compound concentrations:100 nM and 1000 nM (sheet 'Lestaurtinib' of Supplementary Table 1),run:Lestaurtinib_02364_R2,Plate:MR002",1820 nM
same,potency estimated from few doses,"TTK; compound concentrations:100 nM and 1000 nM (sheet 'Lestaurtinib' of Supplementary Table 1),run:Lestaurtinib_02364_R3,Plate:MR002",1130 nM
same,potency estimated from few doses,"TTK; compound concentrations:100 nM and 1000 nM (sheet 'Lestaurtinib' of Supplementary Table 1),run:Lestaurtinib_02367_R1,Plate:MR003",172 nM
same,potency estimated from few doses,"TTK; compound concentrations:100 nM and 1000 nM (sheet 'Lestaurtinib' of Supplementary Table 1),run:Lestaurtinib_02367_R2,Plate:MR003",2190 nM
same,potency estimated from few doses,"TTK; compound concentrations:100 nM and 1000 nM (sheet 'Lestaurtinib' of Supplementary Table 1),run:Lestaurtinib_02422_R1,Plate:MR006",786 nM
same,potency estimated from few doses,"TTK; compound concentrations:100 nM and 1000 nM (sheet 'Lestaurtinib' of Supplementary Table 1),run:Lestaurtinib_02422_R2,Plate:MR006",1690 nM
same,potency estimated from few doses,"TTK; compound concentrations:100 nM and 1000 nM (sheet 'Lestaurtinib' of Supplementary Table 1),run:Lestaurtinib_02422_R3,Plate:MR006",1630 nM
same,potency estimated from few doses,"TTK; compound concentrations:100 nM and 1000 nM (sheet 'Lestaurtinib' of Supplementary Table 1),run:Lestaurtinib_02437_R1,Plate:MR007",94.9 nM
same,potency estimated from few doses,"TTK; compound concentrations:100 nM and 1000 nM (sheet 'Lestaurtinib' of Supplementary Table 1),run:Lestaurtinib_02437_R3,Plate:MR007",1430 nM
same,potency estimated from few doses,"TTK; compound concentrations:100 nM and 1000 nM (sheet 'Lestaurtinib' of Supplementary Table 1),run:Lestaurtinib_02438_R1,Plate:MR008",800 nM
same,potency estimated from few doses,"TTK; compound concentrations:100 nM and 1000 nM (sheet 'Lestaurtinib' of Supplementary Table 1),run:Lestaurtinib_02438_R2,Plate:MR008",1970 nM
same,potency estimated from few doses,"TTK; compound concentrations:100 nM and 1000 nM (sheet 'Lestaurtinib' of Supplementary Table 1),run:Lestaurtinib_02443_R1,Plate:MR009",1400 nM
same,potency estimated from few doses,"TTK; compound concentrations:100 nM and 1000 nM (sheet 'Lestaurtinib' of Supplementary Table 1),run:Lestaurtinib_02473_R1,Plate:MR010",950 nM
same,potency estimated from few doses,"TTK; compound concentrations:100 nM and 1000 nM (sheet 'Lestaurtinib' of Supplementary Table 1),run:Lestaurtinib_02496_R1,Plate:MR013",1370 nM
same,potency estimated from few doses,TTK; [1],1410 nM
same,potency estimated from few doses,TTK; [2],936 nM
same,potency estimated from few doses,TTK; [3],821 nM
same,potency estimated from few doses,TTK; [4],717 nM
same,potency estimated from few doses,TTK; [5],1840 nM
same,potency estimated from few doses,"TTK; compound concentrations:100 nM and 1000 nM (sheet 'Lestaurtinib' of Supplementary Table 1),run:Lestaurtinib_02572_R3,Plate:MR015",1440 nM
same,potency estimated from few doses,TTK; [6],1700 nM
same,potency estimated from few doses,"TTK; compound concentrations:100 nM and 1000 nM (sheet 'Lestaurtinib' of Supplementary Table 1),run:Lestaurtinib_02601_R1,Plate:MR018",1370 nM
same,potency estimated from few doses,"TTK; compound concentrations:100 nM and 1000 nM (sheet 'Lestaurtinib' of Supplementary Table 1),run:Lestaurtinib_02601_R2,Plate:MR018",1620 nM
same,potency estimated from few doses,"TTK; compound concentrations:100 nM and 1000 nM (sheet 'Lestaurtinib' of Supplementary Table 1),run:Lestaurtinib_02601_R3,Plate:MR018",1610 nM
same,potency estimated from few doses,TTK; [7],1510 nM
same,potency estimated from few doses,TTK; [8],1430 nM
same,potency estimated from few doses,"TTK; compound concentrations:100 nM and 1000 nM (sheet 'Lestaurtinib' of Supplementary Table 1),run:Lestaurtinib_02624_R2,Plate:MR020",1760 nM
same,potency estimated from few doses,TTK; [9],1430 nM
same,potency estimated from few doses,TTK; [10],1210 nM
same,potency estimated from few doses,"TTK; compound concentrations:100 nM and 1000 nM (sheet 'Lestaurtinib' of Supplementary Table 1),run:Lestaurtinib_02741_R1,Plate:MR023",1340 nM
same,potency estimated from few doses,"TTK; compound concentrations:100 nM and 1000 nM (sheet 'Lestaurtinib' of Supplementary Table 1),run:Lestaurtinib_02741_R2,Plate:MR023",998 nM
same,potency estimated from few doses,TTK; [11],1150 nM
same,potency estimated from few doses,"TTK; compound concentrations:100 nM and 1000 nM (sheet 'Lestaurtinib' of Supplementary Table 1),run:Lestaurtinib_02748_R3,Plate:MR024",1440 nM
same,potency estimated from few doses,TTK; [12],1240 nM
same,potency estimated from few doses,TTK; [13],1440 nM
same,potency estimated from few doses,TTK; [14],907 nM
same,potency estimated from few doses,"TTK; compound concentrations:100 nM and 1000 nM (sheet 'Lestaurtinib' of Supplementary Table 1),run:Lestaurtinib_02768_R1,Plate:MR028",2150 nM
same,potency estimated from few doses,TTK; [15],2240 nM
same,potency estimated from few doses,"TTK; compound concentrations:100 nM and 1000 nM (sheet 'Lestaurtinib' of Supplementary Table 1),run:Lestaurtinib_02795_R1,Plate:MR022",1410 nM
same,potency estimated from few doses,TTK; [16],750 nM
same,potency estimated from few doses,TTK; [17],996 nM
same,potency estimated from few doses,"TTK; compound concentrations:100 nM and 1000 nM (sheet 'Lestaurtinib' of Supplementary Table 1),run:Lestaurtinib_02802_R2,Plate:MR029",924 nM
same,potency estimated from few doses,"TTK; compound concentrations:100 nM and 1000 nM (sheet 'Lestaurtinib' of Supplementary Table 1),run:Lestaurtinib_02802_R3,Plate:MR029",1410 nM
same,potency estimated from few doses,"TTK; compound concentrations:100 nM and 1000 nM (sheet 'Lestaurtinib' of Supplementary Table 1),run:Lestaurtinib_02896_R3,Plate:MR030",953 nM
same,potency estimated from few doses,"TTK; compound concentrations:100 nM and 1000 nM (sheet 'Lestaurtinib' of Supplementary Table 1),run:Lestaurtinib_03252_R2,Plate:MR032",1310 nM
same,potency estimated from few doses,TTK; [18],896 nM
same,potency estimated from few doses,TTK; [19],1540 nM
same,potency estimated from few doses,"TTK; compound concentrations:100 nM and 1000 nM (sheet 'Lestaurtinib' of Supplementary Table 1),run:Lestaurtinib_03260_R3,Plate:MR033",806 nM
